# In PMC7862700, “An all-to-all approach to the identification of sequence-specific readers for epigenetic DNA modifications on cytosine”:
# How the values were obtained:
# Assay in all cases: DAPPL (digital affinity profiling via proximity ligation, sequencing); 10 mM Tris-HCl pH 7.5, 50 mM NaCl, 1 mM DTT, 4% glycerol, room temperature, 30 min; GST-TFs on glutathione beads, 16-mer random dsDNA library, 0.1% formaldehyde crosslink after washing; high values mean tight binding
# Details in all cases: protein: recombinant; tags: N-terminal GST; dsDNA, one strand shown
# FLI1 = target: T1, FLI1 (Homo sapiens, UniProt Q01543 1-452)
# T1 sequence: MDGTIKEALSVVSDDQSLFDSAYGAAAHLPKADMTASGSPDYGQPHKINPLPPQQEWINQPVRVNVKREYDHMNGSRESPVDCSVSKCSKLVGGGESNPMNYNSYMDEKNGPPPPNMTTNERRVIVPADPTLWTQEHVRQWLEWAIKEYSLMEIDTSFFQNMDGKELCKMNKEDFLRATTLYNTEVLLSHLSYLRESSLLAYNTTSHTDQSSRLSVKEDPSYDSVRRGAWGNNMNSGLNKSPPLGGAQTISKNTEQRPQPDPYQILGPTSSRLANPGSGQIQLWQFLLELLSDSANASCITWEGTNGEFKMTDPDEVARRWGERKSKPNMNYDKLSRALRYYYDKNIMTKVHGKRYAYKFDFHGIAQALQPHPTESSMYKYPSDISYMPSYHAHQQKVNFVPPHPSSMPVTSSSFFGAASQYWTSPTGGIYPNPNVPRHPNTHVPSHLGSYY
# Method in brief: (§1)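 Sequencing on an Illumina NextSeq500 followed washing, crosslinking with 0.1% formaldehyde, proximity ligation (BsaI/T4 ligase, 1 h, 37 °C) and PCR amplification of pools that had been incubated for 30 min at room temperature with 200 nmole of a random double-stranded 16-mer DNA library in Tris/NaCl/DTT/glycerol buffer. Each pool held DNA-barcoded human transcription factors, expressed in yeast as GST fusions and captured on glutathione beads, plus a tag-only sample. Binding signal is a hexamer's read frequency for a factor divided by its frequency in the tag-only sample.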
# ELK1 = target: T2, ELK1 (Homo sapiens, UniProt P19419 1-428)
# T2 sequence: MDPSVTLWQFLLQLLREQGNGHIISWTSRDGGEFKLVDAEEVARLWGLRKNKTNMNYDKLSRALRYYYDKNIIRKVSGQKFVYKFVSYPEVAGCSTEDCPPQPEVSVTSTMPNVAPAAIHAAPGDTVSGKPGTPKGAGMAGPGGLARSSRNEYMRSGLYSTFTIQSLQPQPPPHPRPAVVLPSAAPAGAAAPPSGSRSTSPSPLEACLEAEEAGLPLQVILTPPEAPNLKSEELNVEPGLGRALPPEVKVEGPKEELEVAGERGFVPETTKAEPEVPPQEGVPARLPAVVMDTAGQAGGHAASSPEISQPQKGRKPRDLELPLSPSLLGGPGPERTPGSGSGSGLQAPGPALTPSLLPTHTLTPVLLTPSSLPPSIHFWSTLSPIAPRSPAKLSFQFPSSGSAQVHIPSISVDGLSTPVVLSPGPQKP
# Method in brief: as §1
# ERG = target: T3, ERG (Homo sapiens, UniProt P11308 1-479)
# T3 sequence: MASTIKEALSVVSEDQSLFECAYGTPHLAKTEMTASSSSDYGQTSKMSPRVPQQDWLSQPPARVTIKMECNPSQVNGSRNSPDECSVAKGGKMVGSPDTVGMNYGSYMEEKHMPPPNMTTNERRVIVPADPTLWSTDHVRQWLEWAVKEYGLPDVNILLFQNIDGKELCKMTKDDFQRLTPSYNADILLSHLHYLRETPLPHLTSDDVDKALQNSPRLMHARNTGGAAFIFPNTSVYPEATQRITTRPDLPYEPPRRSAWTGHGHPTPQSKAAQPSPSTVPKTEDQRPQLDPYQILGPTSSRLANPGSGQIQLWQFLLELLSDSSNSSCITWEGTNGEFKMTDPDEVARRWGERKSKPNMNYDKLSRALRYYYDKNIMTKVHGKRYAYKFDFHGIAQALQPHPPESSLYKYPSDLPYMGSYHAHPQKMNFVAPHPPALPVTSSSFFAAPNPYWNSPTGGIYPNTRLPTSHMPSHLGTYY
# Method in brief: as §1
# ELF1 = ELF1 (Homo sapiens, UniProt P32519 1-619)
# Method in brief: as §1
# SPI1 = SPI1 (Homo sapiens, UniProt P17947 1-270)
# Method in brief: as §1
# SPIB = SPIB (Homo sapiens, UniProt Q01892 1-262)
# Method in brief: as §1
# ELK3 = target: T4, ELK3 (Homo sapiens, UniProt P41970 1-407)
# T4 sequence: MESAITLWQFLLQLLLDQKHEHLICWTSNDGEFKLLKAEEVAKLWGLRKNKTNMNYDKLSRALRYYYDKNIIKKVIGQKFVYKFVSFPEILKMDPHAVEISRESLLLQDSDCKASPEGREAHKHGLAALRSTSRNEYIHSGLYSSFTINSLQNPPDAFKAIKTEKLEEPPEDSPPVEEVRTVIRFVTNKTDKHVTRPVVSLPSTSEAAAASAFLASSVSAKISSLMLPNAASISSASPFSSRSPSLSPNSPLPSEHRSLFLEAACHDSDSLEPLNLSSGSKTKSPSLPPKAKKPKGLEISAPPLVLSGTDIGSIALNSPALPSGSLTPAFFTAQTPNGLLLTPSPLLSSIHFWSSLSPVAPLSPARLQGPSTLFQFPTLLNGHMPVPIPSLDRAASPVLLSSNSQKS
# Method in brief: as §1
# SPIC = target: T5, SPIC (Homo sapiens, UniProt Q8N5J4 1-248)
# T5 sequence: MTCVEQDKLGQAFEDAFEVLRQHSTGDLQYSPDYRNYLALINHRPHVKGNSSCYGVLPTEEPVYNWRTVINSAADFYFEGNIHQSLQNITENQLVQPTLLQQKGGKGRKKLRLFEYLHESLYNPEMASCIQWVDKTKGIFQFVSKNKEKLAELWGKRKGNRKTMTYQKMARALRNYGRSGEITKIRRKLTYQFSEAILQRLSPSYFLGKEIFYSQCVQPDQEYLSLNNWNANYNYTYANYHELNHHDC
# Method in brief: as §1
# ELF4 = ELF4 (Homo sapiens, UniProt Q99607 1-663)
# Method in brief: as §1
# ETV2 = target: T6, ETV2 (Homo sapiens, UniProt O00321 1-342)
# T6 sequence: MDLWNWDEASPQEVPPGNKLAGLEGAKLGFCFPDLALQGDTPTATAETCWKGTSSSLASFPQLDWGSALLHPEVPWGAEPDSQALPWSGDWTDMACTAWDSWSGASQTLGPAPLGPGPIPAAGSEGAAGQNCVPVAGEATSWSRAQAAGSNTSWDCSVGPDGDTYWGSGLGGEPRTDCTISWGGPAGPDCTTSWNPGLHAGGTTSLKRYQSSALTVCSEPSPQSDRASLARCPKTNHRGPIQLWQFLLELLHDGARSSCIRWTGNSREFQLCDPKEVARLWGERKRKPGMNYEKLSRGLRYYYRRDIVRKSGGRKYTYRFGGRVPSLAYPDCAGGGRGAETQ
# Method in brief: as §1
# ELF3 = target: T7, ELF3 (Homo sapiens, UniProt P78545 1-371)
# T7 sequence: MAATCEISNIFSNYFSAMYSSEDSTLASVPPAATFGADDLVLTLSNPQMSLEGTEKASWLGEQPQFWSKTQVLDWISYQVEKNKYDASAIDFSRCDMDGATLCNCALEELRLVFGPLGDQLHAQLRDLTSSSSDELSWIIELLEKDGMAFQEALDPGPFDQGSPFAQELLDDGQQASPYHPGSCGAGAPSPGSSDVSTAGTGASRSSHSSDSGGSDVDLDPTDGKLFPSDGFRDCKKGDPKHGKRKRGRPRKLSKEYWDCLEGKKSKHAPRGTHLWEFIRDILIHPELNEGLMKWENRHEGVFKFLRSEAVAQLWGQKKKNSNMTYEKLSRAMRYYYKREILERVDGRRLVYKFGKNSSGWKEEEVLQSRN
# Method in brief: as §1
# ETV1 = ETV1 (Homo sapiens, UniProt P50549 1-477)
# Method in brief: as §1
# ERF = target: T8, ERF (Homo sapiens, UniProt P50548 1-548)
# T8 sequence: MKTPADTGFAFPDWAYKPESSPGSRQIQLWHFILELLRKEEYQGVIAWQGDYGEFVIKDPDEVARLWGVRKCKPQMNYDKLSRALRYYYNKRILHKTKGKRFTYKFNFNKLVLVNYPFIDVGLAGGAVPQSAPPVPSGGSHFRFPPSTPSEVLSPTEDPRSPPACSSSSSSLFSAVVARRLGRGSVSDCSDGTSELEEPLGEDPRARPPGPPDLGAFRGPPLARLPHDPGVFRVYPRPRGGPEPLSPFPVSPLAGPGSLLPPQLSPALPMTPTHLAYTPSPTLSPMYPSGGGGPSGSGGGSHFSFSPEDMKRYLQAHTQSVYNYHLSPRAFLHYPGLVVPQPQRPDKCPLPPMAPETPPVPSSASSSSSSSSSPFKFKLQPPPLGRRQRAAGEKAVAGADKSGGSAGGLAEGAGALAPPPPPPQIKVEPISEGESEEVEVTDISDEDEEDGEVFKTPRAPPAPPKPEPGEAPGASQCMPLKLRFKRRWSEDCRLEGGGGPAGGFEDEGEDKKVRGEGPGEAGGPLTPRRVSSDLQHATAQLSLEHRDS
# Method in brief: as §1
# ETV3L = target: T9, ETV3L (Homo sapiens, UniProt Q6ZN32 1-361)
# T9 sequence: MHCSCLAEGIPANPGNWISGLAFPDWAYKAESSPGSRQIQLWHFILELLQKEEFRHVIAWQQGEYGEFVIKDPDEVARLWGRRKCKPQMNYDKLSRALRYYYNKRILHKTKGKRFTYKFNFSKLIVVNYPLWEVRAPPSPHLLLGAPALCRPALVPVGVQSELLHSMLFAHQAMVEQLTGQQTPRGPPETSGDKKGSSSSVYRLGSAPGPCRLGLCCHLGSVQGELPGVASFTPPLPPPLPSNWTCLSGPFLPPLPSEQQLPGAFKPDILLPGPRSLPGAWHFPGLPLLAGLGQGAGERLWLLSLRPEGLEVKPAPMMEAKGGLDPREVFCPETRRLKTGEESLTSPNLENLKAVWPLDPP
# Method in brief: as §1
# ETS2 = target: T10, ETS2 (Homo sapiens, UniProt P15036 1-469)
# T10 sequence: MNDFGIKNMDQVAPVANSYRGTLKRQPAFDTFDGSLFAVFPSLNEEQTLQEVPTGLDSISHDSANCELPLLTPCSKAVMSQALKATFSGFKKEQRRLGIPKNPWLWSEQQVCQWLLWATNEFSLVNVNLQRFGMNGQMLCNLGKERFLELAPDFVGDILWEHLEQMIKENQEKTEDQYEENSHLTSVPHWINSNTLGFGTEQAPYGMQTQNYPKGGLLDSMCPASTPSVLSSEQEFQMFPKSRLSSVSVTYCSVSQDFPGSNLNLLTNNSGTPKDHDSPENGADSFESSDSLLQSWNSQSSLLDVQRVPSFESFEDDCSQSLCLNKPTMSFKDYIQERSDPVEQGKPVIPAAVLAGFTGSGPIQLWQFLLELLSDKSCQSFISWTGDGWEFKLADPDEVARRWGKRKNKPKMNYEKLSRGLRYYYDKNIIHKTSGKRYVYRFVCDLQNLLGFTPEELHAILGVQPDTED
# Method in brief: as §1
# ETV7 = target: T11, ETV7 (Homo sapiens, UniProt Q9Y603 1-341)
# T11 sequence: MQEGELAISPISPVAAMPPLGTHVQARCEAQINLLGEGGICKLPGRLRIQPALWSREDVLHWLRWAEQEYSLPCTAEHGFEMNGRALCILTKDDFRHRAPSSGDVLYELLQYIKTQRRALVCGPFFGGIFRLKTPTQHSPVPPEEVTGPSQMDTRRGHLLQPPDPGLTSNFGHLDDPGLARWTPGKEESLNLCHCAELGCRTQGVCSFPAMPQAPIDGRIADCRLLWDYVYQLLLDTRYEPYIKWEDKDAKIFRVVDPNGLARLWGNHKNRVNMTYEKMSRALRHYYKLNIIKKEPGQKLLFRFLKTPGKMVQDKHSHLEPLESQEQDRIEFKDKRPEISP
# Method in brief: as §1
# ETV3 = target: T12, ETV3 (Homo sapiens, UniProt P41162-2 1-143)
# T12 sequence: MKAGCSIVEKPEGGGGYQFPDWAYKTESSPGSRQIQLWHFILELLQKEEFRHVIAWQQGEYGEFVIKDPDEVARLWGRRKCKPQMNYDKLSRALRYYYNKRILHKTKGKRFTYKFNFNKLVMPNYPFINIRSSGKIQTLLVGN
# Method in brief: as §1
# ETV6 = ETV6 (Homo sapiens, UniProt P41212 1-452)
# Method in brief: as §1
# ELF4, sequence (Q99607 whole entry): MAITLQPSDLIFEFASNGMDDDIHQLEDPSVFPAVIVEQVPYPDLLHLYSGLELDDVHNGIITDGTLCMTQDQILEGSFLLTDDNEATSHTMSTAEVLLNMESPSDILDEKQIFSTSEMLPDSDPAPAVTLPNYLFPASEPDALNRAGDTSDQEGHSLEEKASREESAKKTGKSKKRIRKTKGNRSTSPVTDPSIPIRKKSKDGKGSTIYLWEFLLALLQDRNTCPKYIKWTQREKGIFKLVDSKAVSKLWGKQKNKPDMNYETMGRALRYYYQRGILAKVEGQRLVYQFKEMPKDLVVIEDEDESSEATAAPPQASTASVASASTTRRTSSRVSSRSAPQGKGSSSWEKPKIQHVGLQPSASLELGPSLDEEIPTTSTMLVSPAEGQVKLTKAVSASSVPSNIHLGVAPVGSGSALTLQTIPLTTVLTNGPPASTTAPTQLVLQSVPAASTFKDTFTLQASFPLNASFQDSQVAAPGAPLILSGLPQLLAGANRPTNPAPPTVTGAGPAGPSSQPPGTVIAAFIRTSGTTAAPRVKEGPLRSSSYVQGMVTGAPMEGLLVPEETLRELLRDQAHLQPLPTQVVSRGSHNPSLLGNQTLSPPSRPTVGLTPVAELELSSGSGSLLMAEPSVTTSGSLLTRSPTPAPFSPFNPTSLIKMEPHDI
# ETV1, sequence (P50549 whole entry): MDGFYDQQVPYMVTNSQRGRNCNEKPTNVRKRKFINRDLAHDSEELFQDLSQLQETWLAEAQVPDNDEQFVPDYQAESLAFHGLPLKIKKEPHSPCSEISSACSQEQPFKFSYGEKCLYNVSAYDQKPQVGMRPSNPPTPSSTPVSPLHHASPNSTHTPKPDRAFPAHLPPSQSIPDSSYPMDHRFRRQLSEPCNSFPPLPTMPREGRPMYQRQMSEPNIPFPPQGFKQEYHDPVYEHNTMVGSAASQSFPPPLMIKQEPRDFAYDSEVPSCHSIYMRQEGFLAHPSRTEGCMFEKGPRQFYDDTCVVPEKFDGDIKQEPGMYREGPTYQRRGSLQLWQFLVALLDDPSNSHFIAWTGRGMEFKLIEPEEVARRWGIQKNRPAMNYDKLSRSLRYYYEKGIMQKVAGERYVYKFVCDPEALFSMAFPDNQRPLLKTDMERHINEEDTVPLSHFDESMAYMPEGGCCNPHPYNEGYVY
# SPIB, sequence (Q01892 whole entry): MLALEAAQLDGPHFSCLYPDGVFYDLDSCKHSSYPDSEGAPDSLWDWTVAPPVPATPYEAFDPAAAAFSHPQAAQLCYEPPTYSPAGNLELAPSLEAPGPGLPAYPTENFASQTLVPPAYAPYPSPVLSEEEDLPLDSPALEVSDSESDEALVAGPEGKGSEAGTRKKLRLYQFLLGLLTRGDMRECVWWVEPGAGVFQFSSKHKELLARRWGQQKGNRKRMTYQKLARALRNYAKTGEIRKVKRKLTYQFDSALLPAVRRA
# ELF1, sequence (P32519 whole entry): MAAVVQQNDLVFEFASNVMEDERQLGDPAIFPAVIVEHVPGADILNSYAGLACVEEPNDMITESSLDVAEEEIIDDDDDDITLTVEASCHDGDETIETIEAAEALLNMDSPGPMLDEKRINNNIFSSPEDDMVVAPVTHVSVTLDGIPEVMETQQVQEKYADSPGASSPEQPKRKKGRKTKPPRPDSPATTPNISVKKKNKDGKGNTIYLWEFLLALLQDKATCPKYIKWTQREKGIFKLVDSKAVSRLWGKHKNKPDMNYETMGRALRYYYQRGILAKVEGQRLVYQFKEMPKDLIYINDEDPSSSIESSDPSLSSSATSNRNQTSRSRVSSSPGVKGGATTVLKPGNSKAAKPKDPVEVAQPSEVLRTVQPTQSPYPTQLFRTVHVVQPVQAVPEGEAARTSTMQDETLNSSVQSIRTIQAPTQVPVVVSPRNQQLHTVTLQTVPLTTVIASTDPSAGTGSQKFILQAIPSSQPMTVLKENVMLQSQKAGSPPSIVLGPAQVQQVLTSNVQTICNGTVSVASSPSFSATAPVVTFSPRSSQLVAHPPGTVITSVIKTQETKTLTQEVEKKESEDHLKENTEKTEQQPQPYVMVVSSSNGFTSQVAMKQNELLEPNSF
# ETV6, sequence (P41212 whole entry): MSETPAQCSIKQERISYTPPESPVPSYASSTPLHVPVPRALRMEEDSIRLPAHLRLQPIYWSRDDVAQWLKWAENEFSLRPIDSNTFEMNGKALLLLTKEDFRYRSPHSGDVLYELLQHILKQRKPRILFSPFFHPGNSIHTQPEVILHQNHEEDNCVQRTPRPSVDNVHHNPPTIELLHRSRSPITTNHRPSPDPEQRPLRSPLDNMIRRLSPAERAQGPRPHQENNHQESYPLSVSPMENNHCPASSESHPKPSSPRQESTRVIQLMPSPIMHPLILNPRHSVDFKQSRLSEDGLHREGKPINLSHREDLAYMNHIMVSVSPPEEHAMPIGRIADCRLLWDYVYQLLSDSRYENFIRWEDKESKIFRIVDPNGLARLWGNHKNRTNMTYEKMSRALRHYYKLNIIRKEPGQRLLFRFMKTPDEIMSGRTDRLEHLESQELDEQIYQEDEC
sequence,measurement,setting,value
TGATTG,binding signal,FLI1,"1.16 fold enrichment (6-mer frequency, TF over GST control)"
same,binding signal,ELK1,"1.16 fold enrichment (6-mer frequency, TF over GST control)"
same,binding signal,ERG,"1.08 fold enrichment (6-mer frequency, TF over GST control)"
same,binding signal,ELF1,"1.06 fold enrichment (6-mer frequency, TF over GST control)"
same,binding signal,SPI1,"1.04 fold enrichment (6-mer frequency, TF over GST control)"
same,binding signal,SPIB,"1.09 fold enrichment (6-mer frequency, TF over GST control)"
same,binding signal,ELK3,"1.11 fold enrichment (6-mer frequency, TF over GST control)"
same,binding signal,SPIC,"1.05 fold enrichment (6-mer frequency, TF over GST control)"
same,binding signal,ELF4,"1.02 fold enrichment (6-mer frequency, TF over GST control)"
same,binding signal,ETV2,"1.06 fold enrichment (6-mer frequency, TF over GST control)"
same,binding signal,ELF3,"1.05 fold enrichment (6-mer frequency, TF over GST control)"
same,binding signal,ETV1,"1.1 fold enrichment (6-mer frequency, TF over GST control)"
same,binding signal,ERF,"1.13 fold enrichment (6-mer frequency, TF over GST control)"
same,binding signal,ETV3L,"1.09 fold enrichment (6-mer frequency, TF over GST control)"
same,binding signal,ETS2,"1.01 fold enrichment (6-mer frequency, TF over GST control)"
same,binding signal,ETV7,"1.05 fold enrichment (6-mer frequency, TF over GST control)"
same,binding signal,ETV3,"1.05 fold enrichment (6-mer frequency, TF over GST control)"
same,binding signal,ETV6,"1.04 fold enrichment (6-mer frequency, TF over GST control)"
